Values without a mark were called inactive. The rule behind the calls is not given here.

One may read the inhibition as the relative decrease from the control value, in per cent.

The target of the assay is Pantothenate synthetase (Mycobacterium tuberculosis (strain ATCC 25618 / H37Rv)) (UniProt P9WIL5). As to the kind of experiment: Recombinant Mtb pantothenate synthetase (PanC) inhibitors, coupled enzyme, confirmatory (AID 375).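 Note: 0% = full reaction with vehicle and 100% = no enzyme background.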 The conditions noted are these: coupled enzyme assay; at 10 µM, hits give high values.
Chain of Pantothenate synthetase (Mycobacterium tuberculosis (strain ATCC 25618 / H37Rv)) (P9WIL5 whole entry, looked up): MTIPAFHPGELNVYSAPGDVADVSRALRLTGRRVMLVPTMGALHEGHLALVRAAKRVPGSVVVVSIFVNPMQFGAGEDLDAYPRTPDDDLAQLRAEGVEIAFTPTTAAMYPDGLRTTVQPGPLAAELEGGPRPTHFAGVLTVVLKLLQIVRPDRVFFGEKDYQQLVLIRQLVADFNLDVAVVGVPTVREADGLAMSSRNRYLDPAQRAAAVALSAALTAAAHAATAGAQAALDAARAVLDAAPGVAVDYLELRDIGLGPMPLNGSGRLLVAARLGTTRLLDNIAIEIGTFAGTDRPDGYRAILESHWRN
As for `CCOC(=O)Cn1c(CN(C)Cc2ccccc2)nc2c1c(=O)n(C)c(=O)n2C`, the inhibition was 5%.

Consider `CCOC(=O)c1cc(-c2ccc3c(c2)OCO3)nc2onc(C)c12`, for which the inhibition was 0%.

For the molecule `CCOc1cc(C(=O)N(C)c2ccccc2)cc(OCC)c1OCC`, the inhibition was 1%.

In the case of `CCOC(=O)C1CSC(CC(=O)Nc2ccc(Cl)cc2)C(=O)N1` (stereo not given), the inhibition was 0%.

On to `Cn1c(=O)c2[nH]c(NCC3CCCO3)nc2n(-c2ccccc2)c1=O` (stereo not given), for which the inhibition is 0%.

On to `COc1ccc(-c2c(C(F)(F)F)oc3c(CN4CCN(C)CC4)c(O)ccc3c2=O)cc1`, for which the inhibition was 4%.

As to `O=C1CS/C(=N\C(=O)N2c3ccccc3Sc3ccccc32)N1`, the inhibition was 0%.

On to `COC(=O)Cc1cc(=O)[nH]c(Nc2nc3ccccc3o2)n1`, for which the inhibition is 0%.

On to `O=C(CSc1nnnn1-c1ccccc1)c1cc2ccccc2oc1=O`, for which the inhibition is 0%.

In the case of `Nc1nc2ccccc2n1/N=C/c1ccc(Br)cc1`, the inhibition is 1%.

On to `CC(NC(=O)c1noc2c1CCCCC2)c1ccccc1` (stereo not given), for which the inhibition is 0%.

On to `Cc1nc(SCC#N)c2c(C)c(C)sc2n1`, for which the inhibition was 0%.

On to `Cc1cc(OCC(=O)NCCO)cc(C)c1Cl`, for which the inhibition was 3%.

Turning to `CCC(C)(C)NC(=O)CN(Cc1ccc2c(c1)OCO2)C(=O)CCC(=O)Nc1ccccn1`, the inhibition was 3%.

With `Cc1c(C(=O)OCc2ccccc2)[nH]c2c1C(=O)CC(c1ccco1)C2` (stereo not given), the inhibition was 1%.

For the molecule `CC(=O)c1cc(Cl)ccc1OC(=O)c1ccco1`, the inhibition was 0%.

For `Cc1ccc(C)c(NC(=O)c2ccc3c(c2)N(Cc2ccc(F)cc2)C(=O)CS3=O)c1` (stereo not given), the inhibition was 0%.

As for `COCCSc1ccccc1C(=O)Nc1nncs1`, the inhibition is 0%.

With `O=C(O)C1CC(=O)N(c2ccc(OCc3ccccc3Cl)cc2)C1` (stereo not given), the inhibition was 0%.

Consider `COc1ccc(CCNC(=O)CSc2nncn2N)cc1OC`, for which the inhibition is 5%.

As to `Cc1ccc(C(=O)OCC(=O)Nc2ccc3c(c2)OCO3)o1`, the inhibition is 4%.

As for `Cc1cccc(N2CCN(C(=O)c3cc4c(=O)[nH]c5ccccc5c4n3C)CC2)c1C`, the inhibition was 7%.

As to `CCCN1C2=C(C(=O)CCC2)C(c2ccc(O)c(Br)c2)C2=C1CCCC2=O`, the inhibition is 0%.

For the molecule `CCOC(=O)c1oc2ccccc2c1NC(=O)c1cccc(OC)c1OC`, the inhibition was 0%.

Take `CCCOc1ccccc1C1CC(=O)Nc2cc3c(cc21)OCCO3` (stereo not given): the inhibition is 2%.

Regarding `O=C(Cn1nnc(-c2cc(Cl)ccc2-n2cnnn2)n1)N1CCCc2ccccc21`, the inhibition was 0%.

For `COCCNC(=O)C(c1ccc(C)o1)N(Cc1cccs1)C(=O)c1snc(C(N)=O)c1N` (stereo not given), the inhibition is 4%.

Turning to `COc1ccc(C/C(O)=C(\C#N)c2nc3ccccc3s2)cc1`, the inhibition is 4%.

As to `Cn1cccc1Cc1nnc(SCC(=O)Nc2ccccc2F)n1CCc1ccccc1`, the inhibition was 0%.

With `CC(=O)Nc1cccc(NC(=O)CSc2nnnn2C(C)C)c1`, the inhibition is 5%.

On to `O=C(C1CC2CCC1C2)N1CCN(Cc2ccc3c(c2)OCO3)CC1` (stereo not given), for which the inhibition was 8%.

On to `N#CC1=C(SCc2ccccc2)NC(=O)C(C#N)C12CCCC2` (stereo not given), for which the inhibition was 2%.

For `CNC(=O)NCCN1CCCC1=O`, the inhibition is 6%.

On to `CC1=C(C(=O)OC2CCCCC2)C(c2cccnc2)n2ncnc2N1` (stereo not given), for which the inhibition is 0%.

With `CCC(c1nnc(SCC(=O)Nc2ccc(C(=O)Nc3ccccc3OC)cc2)o1)N(C)C` (stereo not given), the inhibition is 0%.

`CCn1c(SCC(=O)Nc2ccccc2N2CCCCC2)nc2c1c(=O)n(C)c(=O)n2C`: the inhibition was 2%.

Consider `CC1=NN(c2ccccc2)C(=O)C1`, for which the inhibition is 0%.

On to `Cc1ccc(N2CC(C(=O)Nc3nnc(C)s3)CC2=O)cc1` (stereo not given), for which the inhibition is 6%.

Consider `COc1ccc(OCC(=O)N2CCN(C(=O)c3cccs3)CC2)cc1`, for which the inhibition is 5%.

Take `O=C(Nc1ccc2c(c1)OCCO2)c1cnc2n(c1=O)CCS2`: the inhibition is 0%.

The record behind these values is PubChem BioAssay.
